High-throughput results as filed in PubChem BioAssay.
Not all results are given here.
aSyn 5UTR act = Activators via SNCA 5'UTR binding, MLPCN | alpha-synuclein 5'UTR reporter, activators screen | activity score, % (tested at 7.5 µM), hits read low | 300,000 compounds, 7.1% hits; in the data active means activity score below about -60%
Large screens that a line does not name were inactive; ! = a repeat was not active.

O=C(NCc1cccs1)c1nc2c(nnn2Cc2ccccc2Cl)c(=O)[nH]1	none
COc1cccc(NC(=O)C(=O)N/N=C(\C)CC(=O)Nc2ccc(NC(C)=O)cc2)c1	aSyn 5UTR act -196
Cc1ccccc1NC(=O)c1csc2c1CCCC2	aSyn 5UTR act -67.2
Cc1nn(-c2ccccn2)c2c1-c1nc(N)ncc1CC2	aSyn 5UTR act -101
O=c1cc(N2CCOCC2)cnn1-c1ccccc1	aSyn 5UTR act -123
Cc1ccc(C(=O)NC(C#N)=C(Cl)Cl)cc1	aSyn 5UTR act -191.3
COc1ccc(N/C=C\C(=O)c2ccc(C)cc2)cc1OC	aSyn 5UTR act -84
COC(=O)c1ccc(N=NNc2ccc(C(=O)OC)cc2)cc1	aSyn 5UTR act -86.4
O=C(N/N=C/c1ccccn1)c1c[nH]c2ccccc12	aSyn 5UTR act -79
Cc1nc2ccc(-c3nc4ccccc4[nH]3)cc2[nH]1	aSyn 5UTR act -120
Cc1cc(C)c2[nH]c(C(=O)Nc3ccc4c(c3)OCO4)cc2c1	aSyn 5UTR act -66
CCCC(=O)Nc1sc2c(c1C#N)CCCCC2	aSyn 5UTR act -167
CC(C)(C)n1ncc2c(=O)n(CC(=O)NCc3ccco3)cnc21	aSyn 5UTR act -93
CCOC(=O)C1CCN(c2c(Nc3ccc4c(c3)OCCO4)c(=O)c2=O)CC1	aSyn 5UTR act -78
Brc1ccc(C2=NC(Cc3ccccc3)CO2)cc1 (stereo not drawn)	aSyn 5UTR act -176
CCCOc1ccc(N2C(=O)CC(N(O)c3ccccc3)C2=O)cc1 (stereo not drawn)	aSyn 5UTR act -77
Cc1cnc(NC(=O)COc2ccccc2)s1	aSyn 5UTR act -142
Clc1ccccc1CN1CCN(/N=C/C=C\c2ccco2)CC1	aSyn 5UTR act -78
CC(C)Oc1ccc(C(=O)Nc2ccc(C(F)(F)F)n(C)c2=O)cc1	aSyn 5UTR act -82
COc1ccccc1C(=O)COC(=O)c1ccccc1O	aSyn 5UTR act -104.3
O=C(N/N=C/c1cccc2ccccc12)c1cccs1	aSyn 5UTR act -163.9
Cc1ccc2nc(-c3ccc(NC(=O)CSc4nc(N)cc(=O)[nH]4)cc3)sc2c1	aSyn 5UTR act -176.5
COc1ccc(/C=N/Nc2cc(C)nc3ccccc23)cc1	aSyn 5UTR act -85
COC(=O)/C=C1\C(=O)N(c2nc3ccccc3s2)C(=S)N1c1ccc(F)cc1	aSyn 5UTR act -175
O=C(c1ccc(CS(=O)c2ccccc2Cl)o1)N1CCN(c2ccccc2)CC1 (stereo not drawn)	none
Cc1ccc2nc(NC(=O)c3ccccn3)sc2c1	none
CC(C)(C)c1nnc(NC(=O)c2ccc(Cl)nc2)s1	aSyn 5UTR act -126.0
C#CCN1C(=O)S/C(=C\c2ccc(-c3ccc(C(=O)O)cc3C)o2)C1=O	aSyn 5UTR act -191
c1ccc(-c2csc(NC3=NCCCCC3)n2)cc1	aSyn 5UTR act -99
CCCCCc1nnc(NC(=O)C2=COCCO2)s1	aSyn 5UTR act -110
COC(=O)c1ccc(NC(=O)Cn2nnc3ccccc32)cc1	aSyn 5UTR act -174.1
O=S(=O)(c1ccccc1F)N1CCN(c2nc3ccccc3s2)CC1	aSyn 5UTR act -115.5
COc1cc(NC(=O)CC(C)C)ccc1NC(=O)c1ccco1	aSyn 5UTR act -119
CC(=O)Nc1nc2ccccc2n1CCOc1ccccc1Cl	none
Cc1[nH]n(-c2ccc(Cl)cc2)c(=O)c1C=Nc1ccc(S(=O)(=O)N2CCOCC2)cc1	aSyn 5UTR act -69
CCCCCOc1ccc(Cl)cc1CN1CCOCC1	aSyn 5UTR act -78
Cc1ccccc1OCC(=O)Nc1sc2c(c1C#N)CCC2	aSyn 5UTR act -68
N/C(=N\OC(=O)c1cccnc1)c1ccc(Cl)cc1Cl	aSyn 5UTR act -153
Cc1c(C(=O)NCCC2=CCCCC2)cccc1[N+](=O)[O-]	aSyn 5UTR act -90
COc1ccc2c(c1)CCc1c(C(=O)N3CCCc4ccccc43)noc1-2	aSyn 5UTR act -66
COc1cccc(-c2cc(C(=O)N3CCc4ccccc4C3)[nH]n2)c1	aSyn 5UTR act -68
c1ccc2c(CCNc3ncnc4nc[nH]c34)cccc2c1	aSyn 5UTR act -91.7
Cc1ccc(SCC(=O)c2c(C)nc3ccccn23)cc1	aSyn 5UTR act -85
O=C(Nc1ccc(C(=O)Oc2ccccc2)c(O)c1)c1ccccc1	aSyn 5UTR act -66.2
Cc1cccc(Nc2nnc(SC/C(O)=C(\C#N)c3nc4ccccc4[nH]3)s2)c1C	aSyn 5UTR act -62.8
Cc1nc(N)sc1-c1csc(N(C)c2ccc(O)cc2)n1	aSyn 5UTR act -127.1
Cc1nc(C(C)NC(=O)c2cc(COc3ccc(C)c(C)c3)on2)c(C)s1 (stereo not drawn)	aSyn 5UTR act -82
Cc1ccc(Cn2ncn(-c3ccccc3)c2=O)cc1	aSyn 5UTR act -73.8
CCCCC(=O)Nc1cccc(-c2cn3ccsc3n2)c1	aSyn 5UTR act -78
O=C(NC1CCCCCC1)c1c(O)c2ccccc2[nH]c1=O	aSyn 5UTR act -132
Cc1cc(-c2ccccc2)nc(N/N=C/c2ccco2)n1	aSyn 5UTR act -126
O=C(N/N=C/c1ccc(OC(=O)c2cccs2)cc1)c1ccccn1	aSyn 5UTR act -98
Cc1ccc(-c2nc(NCc3cccnc3)c3ccccc3n2)cc1	aSyn 5UTR act -78
COc1ccc(-c2noc(-c3ccc(Br)o3)n2)cc1OC	aSyn 5UTR act -97
CCc1ccc(N(C(=O)c2csnn2)C(C(=O)NC(C)(C)CC)c2ccccn2)cc1 (stereo not drawn)	aSyn 5UTR act -69
CCCCNC(=O)c1ccc(Cn2c(=S)[nH]c3c([nH]c4ccc(OC)cc43)c2=O)cc1	none
COc1cc(OC)cc(C(=O)Nc2ccc3nc4n(c(=O)c3c2)CCCCC4)c1	aSyn 5UTR act -115
COc1ccc2[nH]c(-c3cccc(F)c3)cc(=O)c2c1	none
O=C(Nc1cccnc1)c1noc2c1CCCC2	aSyn 5UTR act -115
COc1ccc2nc(SCc3cccc(C)c3)nc(C)c2c1	aSyn 5UTR act -106.5
CCOC(=O)c1nc(NNC(=O)c2ccc([N+](=O)[O-])cc2)sc1C	none
CCOc1ccc(N=C(C)C2=C(O)c3ccccc3C2=O)cc1	aSyn 5UTR act -122.7
COc1ccc2cc3c(N)c(C(=O)N4CCCC4)sc3nc2c1	aSyn 5UTR act -189
Cc1cc(NC(=O)c2noc3c2CCCCC3)no1	aSyn 5UTR act -168
O=C1c2cccc3c(O)ccc(c23)C(=O)N1c1ccc(Cl)cc1	aSyn 5UTR act -141
O=C(NNC(=S)Nc1ccccc1)c1ccccc1[N+](=O)[O-]	aSyn 5UTR act -77
CCOc1ccc(C(=O)N2CCc3ccccc32)cc1	aSyn 5UTR act -104
CCC1(C)Cc2ccccc2-c2nc(NCCO)n(-c3ccc(C)cc3)c(=O)c21 (stereo not drawn)	aSyn 5UTR act -63
O=C(O)c1cccc(COc2ccc3c(c2)CCC3)c1	none
O=C(O)c1ccc(-c2ccc(-c3ccccc3)cc2)s1	none
CCOC(=O)c1cc(-c2ccc(C)cc2)nc2nc(SC)[nH]c(=O)c12	none
Cc1ccc2nc(-c3ccc(NC(=O)CN4CCN(c5ccccn5)CC4)cc3)sc2c1	aSyn 5UTR act -145.8
CCN(CC)S(=O)(=O)c1cc(NC(=O)Cn2ncc(Cl)c(Cl)c2=O)ccc1C	aSyn 5UTR act -99
c1cc2c(cc1C1CCCCC1)c1c3n2CCCNC3CCC1 (stereo not drawn)	none
CCOC(=O)C1(Cc2cccc(OC)c2)CCCN(C(=O)CSC)C1 (stereo not drawn)	aSyn 5UTR act -96.7
O=C(NCCc1ccccc1)c1cc(-c2ccco2)on1	aSyn 5UTR act -321
Cc1cc(C(=O)NCc2csc(-c3ccccc3)n2)no1	aSyn 5UTR act -82.5
C/C(=N/NC(=O)c1ccco1)c1cccc(NC(=O)c2ccc(C)s2)c1	aSyn 5UTR act -143
Nc1nc(COc2ccc3ccccc3c2)cs1	aSyn 5UTR act -79
c1ccc2c(c1)CCN(c1nc3cc4c(cc3s1)OCO4)C2	aSyn 5UTR act -122
Cc1ccc2nc(NC(=O)C3CCN(S(=O)(=O)c4cnc[nH]4)CC3)sc2c1	aSyn 5UTR act -78.0
CCOc1cc(/C=N\Nc2nc(Nc3ccccc3)nc(N3CCOCC3)n2)ccc1OC(=O)c1ccco1	aSyn 5UTR act -90.9
CC(=O)NC(=S)Nc1sc2c(c1C#N)CCCCC2	aSyn 5UTR act -120
Cc1ccc(OCc2nc(-c3cccs3)no2)c([N+](=O)[O-])c1	aSyn 5UTR act -64
